Assay results reported in PubChem BioAssay AID1159580 (chemical genetic matrix, 2015).
Hit rate of the full screen: of about 5,500 compounds, about 2,000 (36%) were called active. Inconclusive results (about 18%) are left out. Rule as the data show it: active = normalized growth mostly below about 0.91 (no sharp cut-off); inconclusive = no clear call, values can overlap the other calls; inactive = mostly above about 0.92. The list shows a part of the results.

Test: chemical genetic growth profiling, strain panel (AID 1159580);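 also: tested at 20 µM; growth read once vehicle control cultures reached saturation at 30 °C; 1 = growth at the plate median or of vehicle wells; lower values mean less growth of the strain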
Settings: growth OD

Measured: normalized growth

CS(=O)(=O)c1ccc([C@@H](O)[C@@H](CO)NC(=O)C(Cl)Cl)cc1
inactive: S. cerevisiae deletion strains, locus YKL009W, strain mrt4, stronger effect = lower value 0.977 | S. cerevisiae deletion strains, locus YKL068W, stronger effect = lower value 0.978 | S. cerevisiae deletion strains, locus YKL085W, strain MDH1 (second series), stronger effect = lower value 0.988 | S. cerevisiae deletion strains, locus YKL085W, strain MDH1, stronger effect = lower value 0.988 | S. cerevisiae deletion strains, locus YKL160W, strain elf1, stronger effect = lower value 1.02 | S. cerevisiae deletion strains, locus YKL190W, strain CNB1, stronger effect = lower value 0.991 | S. cerevisiae deletion strains, locus YKR001C, strain vps1, stronger effect = lower value 0.99 | S. cerevisiae deletion strains, locus YKR026C, strain gcn3, stronger effect = lower value 1.03 | S. cerevisiae deletion strains, locus YKR091W, strain srl3, stronger effect = lower value 1.01 | S. cerevisiae deletion strains, locus YLL001W, strain dnm1, stronger effect = lower value 1 | S. cerevisiae deletion strains, locus YLL026W, stronger effect = lower value 1.02 | S. cerevisiae deletion strains, locus YLL041C, strain sdh2, stronger effect = lower value 1.02 | S. cerevisiae deletion strains, locus YLR027C, strain aat2, stronger effect = lower value 1.01 | S. cerevisiae deletion strains, locus YLR039C, strain RIC1, stronger effect = lower value 0.947 | S. cerevisiae deletion strains, locus YLR058C, strain SHM2, stronger effect = lower value 0.965 | S. cerevisiae deletion strains, locus YLR102C, strain apc9, stronger effect = lower value 0.978 | S. cerevisiae deletion strains, locus YLR113W, strain HOG1, stronger effect = lower value 0.998 | S. cerevisiae deletion strains, locus YLR221C, strain rsa3, stronger effect = lower value 1.01 | S. cerevisiae deletion strains, locus YLR258W, strain gsy2, stronger effect = lower value 1.02 | S. cerevisiae deletion strains, locus YLR262C, strain YPT6 (second series), stronger effect = lower value 1.03 | S. cerevisiae deletion strains, locus YLR262C, strain YPT6, stronger effect = lower value 0.849 | S. cerevisiae deletion strains, locus YLR268W, strain sec22, stronger effect = lower value 0.983 | S. cerevisiae deletion strains, locus YLR320W, strain mms22, stronger effect = lower value 0.991 | S. cerevisiae deletion strains, locus YLR330W, strain CHS5, stronger effect = lower value 0.982 | S. cerevisiae deletion strains, locus YLR342W, strain FKS1 (second series), stronger effect = lower value 1.01 | S. cerevisiae deletion strains, locus YLR342W, strain FKS1, stronger effect = lower value 1.01 | S. cerevisiae deletion strains, locus YLR357W, strain rsc2, stronger effect = lower value 1 | S. cerevisiae deletion strains, locus YLR370C, strain arc18, stronger effect = lower value 1.03 | S. cerevisiae deletion strains, locus YLR371W, strain rom2, stronger effect = lower value 0.993 | S. cerevisiae deletion strains, locus YLR384C, strain iki3, stronger effect = lower value 1.02 | S. cerevisiae deletion strains, locus YLR418C, strain cdc73, stronger effect = lower value 0.98 | S. cerevisiae deletion strains, locus YML016C, strain PPZ1, stronger effect = lower value 0.981 | S. cerevisiae deletion strains, locus YML032C, strain rad52, stronger effect = lower value 1 | S. cerevisiae deletion strains, locus YML120C, strain ndi1, stronger effect = lower value 1.05 | S. cerevisiae deletion strains, locus YML124C, strain tub3, stronger effect = lower value 0.993 | S. cerevisiae deletion strains, locus YMR058W, strain fet3, stronger effect = lower value 1.03 | S. cerevisiae deletion strains, locus YMR078C, strain ctf18, stronger effect = lower value 0.975 | S. cerevisiae deletion strains, locus YMR125W, strain sto1, stronger effect = lower value 1.04 | S. cerevisiae deletion strains, locus YMR129W, stronger effect = lower value 1.02 | S. cerevisiae deletion strains, locus YMR205C, strain PFK2, stronger effect = lower value 1.01 | S. cerevisiae deletion strains, locus YMR223W, strain ubp8, stronger effect = lower value 1.02 | S. cerevisiae deletion strains, locus YMR231W, strain pep5, stronger effect = lower value 1.03 | S. cerevisiae deletion strains, locus YMR263W, strain SAP30, stronger effect = lower value 0.984 | S. cerevisiae deletion strains, locus YMR307W, strain GAS1, stronger effect = lower value 1.06 | S. cerevisiae deletion strains, locus YNL067W, strain RPL9B, stronger effect = lower value 0.973 | S. cerevisiae deletion strains, locus YNL071W, strain lat1, stronger effect = lower value 1.03 | S. cerevisiae deletion strains, locus YNL128W, strain TEP1, stronger effect = lower value 0.975 | S. cerevisiae deletion strains, locus YNL153C, strain GIM3, stronger effect = lower value 0.981 | S. cerevisiae deletion strains, locus YNL183C, strain NPR1, stronger effect = lower value 0.959 | S. cerevisiae deletion strains, locus YNL209W, strain ssb2, stronger effect = lower value 1.04 | S. cerevisiae deletion strains, locus YNL233W, strain BNI4, stronger effect = lower value 0.99 | S. cerevisiae deletion strains, locus YNL248C, strain rpa49, stronger effect = lower value 1.07 | S. cerevisiae deletion strains, locus YNL250W, strain rad50, stronger effect = lower value 0.981 | S. cerevisiae deletion strains, locus YNL271C, strain bni1, stronger effect = lower value 0.995 | S. cerevisiae deletion strains, locus YNL298W, strain CLA4, stronger effect = lower value 0.988 | S. cerevisiae deletion strains, locus YNL307C, strain MCK1, stronger effect = lower value 0.985 | S. cerevisiae deletion strains, locus YNL322C, strain KRE1 (second series), stronger effect = lower value 1.02 | S. cerevisiae deletion strains, locus YNL322C, strain KRE1, stronger effect = lower value 0.983 | S. cerevisiae deletion strains, locus YNR049C, strain mso1, stronger effect = lower value 1 | S. cerevisiae deletion strains, locus YNR052C, strain pop2, stronger effect = lower value 0.993 | S. cerevisiae deletion strains, locus YOL006C, strain TOP1, stronger effect = lower value 0.889 | S. cerevisiae deletion strains, locus YOL012C, strain htz1 1.83 | S. cerevisiae deletion strains, locus YOL147C, strain pex11, stronger effect = lower value 0.99 | S. cerevisiae deletion strains, locus YOR001W, strain rrp6, stronger effect = lower value 1.03 | S. cerevisiae deletion strains, locus YOR061W, strain CKA2, stronger effect = lower value 0.944 | S. cerevisiae deletion strains, locus YOR069W, strain VPS5, stronger effect = lower value 0.991 | S. cerevisiae deletion strains, locus YOR070C, strain gyp1, stronger effect = lower value 1.03 | S. cerevisiae deletion strains, locus YOR080W, strain dia2, stronger effect = lower value 1.02 | S. cerevisiae deletion strains, locus YOR083W, strain WHI5, stronger effect = lower value 0.98 | S. cerevisiae deletion strains, locus YOR106W, strain vam3, stronger effect = lower value 1.05 | S. cerevisiae deletion strains, locus YOR136W, strain idh2, stronger effect = lower value 0.992 | S. cerevisiae deletion strains, locus YOR144C, strain elg1, stronger effect = lower value 0.983 | S. cerevisiae deletion strains, locus YOR184W, strain ser1, stronger effect = lower value 1.03 | S. cerevisiae deletion strains, locus YOR231W, strain MKK1, stronger effect = lower value 0.967 | S. cerevisiae deletion strains, locus YOR265W, strain rbl2, stronger effect = lower value 1.03 | S. cerevisiae deletion strains, locus YOR270C, strain vph1, stronger effect = lower value 1.12 | S. cerevisiae deletion strains, locus YOR290C, strain snf2, stronger effect = lower value 1.04 | S. cerevisiae deletion strains, locus YOR316C, strain cot1, stronger effect = lower value 0.975 | S. cerevisiae deletion strains, locus YPL051W, strain arl3, stronger effect = lower value 1.02 | S. cerevisiae deletion strains, locus YPL055C, strain LGE1, stronger effect = lower value 0.984 | S. cerevisiae deletion strains, locus YPL078C, strain atp4, stronger effect = lower value 1.04 | S. cerevisiae deletion strains, locus YPL106C, strain sse1, stronger effect = lower value 1.01 | S. cerevisiae deletion strains, locus YPL240C, strain hsp82, stronger effect = lower value 1.02 | S. cerevisiae deletion strains, locus YPL241C, strain CIN2, stronger effect = lower value 0.968 | S. cerevisiae deletion strains, locus YPL256C, strain CLN2, stronger effect = lower value 0.995 | S. cerevisiae deletion strains, locus YPR119W, strain clb2, stronger effect = lower value 1 | S. cerevisiae deletion strains, locus YPR141C, strain kar3, stronger effect = lower value 0.971 | S. cerevisiae deletion strains, locus YPR163C, strain tif3, stronger effect = lower value 1 | S. cerevisiae deletion strains, locus YPR167C, strain met16, stronger effect = lower value 0.975 | S. cerevisiae deletion strains, strain wtn01, stronger effect = lower value 0.984 | S. cerevisiae strains, strain wild type, stronger effect = lower value 0.963
